Calls of active or inactive are those of the source. Unless noted, no rule for the calls is given here.
Assays:
[1] = test system: XIP peptide (Xip251-270) binding; assay: XIP fragment 251-270 binding compounds – biochemical, small-molecule microarray, fluorescence 635/667 nm, 0.1 µg/mL protein, primary screen (AID 1182); settings: fluorescent protein binding, 635 nm, higher = more signal, called active from +8 up or from −8 down
XIP peptide (Xip251-270) = assay: compounds binding XIP fragment 251-270 – biochemical, small-molecule microarray, fluorescence 635/667 nm, 0.5 µg/mL protein, primary screen (AID 1183); settings: fluorescence 635 nm, higher = more signal
[2] = blood-stage malaria parasite viability loss – strain 3D7, DAPI fluorescence, 100 nL, primary screen (AID 1184);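 also: parasites grown inside human red blood cells in medium with human serum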; settings: P. falciparum 3D7 growth, 3 d, higher = more signal
[3] = target: Homeobox protein Hox-A13 (Mus musculus) (UniProt Q62424); assay: disruptors of Hoxa13 oligonucleotide interaction – biochemical, fluorescence polarization, labeled oligonucleotide, primary screen (AID 1185); settings: Hoxa13:DNA binding, 15 min, higher = more signal, called active from +8 up or from −8 down
[4] = blockers of DNA damage checkpoint Chk1 activation – imaging, HeLa, hydroxyurea, phospho-Chk1 antibody, percent positive cells, primary screen (AID 1186); settings: hydroxyurea-induced phospho-Chk1 immunofluorescence imaging, higher = more signal
[5] = blockers of DNA damage checkpoint Chk1 activation – imaging, HeLa, hydroxyurea, phospho-Chk1 nuclear intensity, primary screen (AID 1187); settings: hydroxyurea-induced phospho-Chk1 immunofluorescence imaging, higher = more signal

Homeobox protein Hox-A13 (Mus musculus), sequence (Q62424 whole entry, looked up): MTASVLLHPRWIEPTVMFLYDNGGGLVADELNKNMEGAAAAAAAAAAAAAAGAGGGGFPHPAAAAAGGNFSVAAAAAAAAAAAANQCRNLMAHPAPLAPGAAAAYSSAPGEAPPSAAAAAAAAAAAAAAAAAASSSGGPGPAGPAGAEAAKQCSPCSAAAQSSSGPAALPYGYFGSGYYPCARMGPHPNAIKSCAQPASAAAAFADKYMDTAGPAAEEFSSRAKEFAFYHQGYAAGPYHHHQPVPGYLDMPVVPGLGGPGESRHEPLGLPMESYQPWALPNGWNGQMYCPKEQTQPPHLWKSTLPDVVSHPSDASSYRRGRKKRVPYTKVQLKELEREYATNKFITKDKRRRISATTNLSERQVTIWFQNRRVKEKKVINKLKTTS

C=C[C@@H](C)[C@H](O)c1ccc(OCCO)cc1
composite z-score [1]: 0.313 (inactive)
composite z-score (XIP peptide (Xip251-270)): 0.0813
z-score [2]: 0.99
z-score [3]: -0.166 (inactive)
z-score [4]: 0.485 (inactive)
z-score [5]: 0.739 (inactive)

CC(C)N1CC=CC23O[C@@H]4/C=C\CCCOC(=O)C4[C@H]2C(=O)N(CCCCCCO)[C@@H]3C1=O (stereo partly specified)
composite z-score [1]: 1.15 (inactive)
composite z-score (XIP peptide (Xip251-270)): -0.853
z-score [2]: -0.064
z-score [3]: -5.14 (inactive)
z-score [4]: -0.765 (inactive)
z-score [5]: -0.0806 (inactive)

COC(=O)[C@@]1(Cc2ccc(F)cc2)[C@H]2c3cc(C(=O)N(C)C)n(Cc4ccc(O)c(OC)c4)c3C[C@H]2CN1C(=O)c1ccccc1
composite z-score [1]: 0.0137 (inactive)
composite z-score (XIP peptide (Xip251-270)): 0.744
z-score [2]: -1.76
z-score [3]: -6.34 (inactive)
z-score [4]: -0.156 (inactive)
z-score [5]: -0.131 (inactive)

COC(=O)c1c2oc(c1C(=O)OC)C(=O)N1CCC[C@H]1Cn1nncc1CN(Cc1ccccc1)C(=O)N[C@H](CO)CC2
composite z-score [1]: -0.0783 (inactive)
composite z-score (XIP peptide (Xip251-270)): 0.59
z-score [2]: -0.414
z-score [3]: -3.78 (inactive)
z-score [4]: 0.159 (inactive)
z-score [5]: 0.306 (inactive)

CCC(CC)C(O)C1C=CC2C(=O)N(c3ccccc3)C(=O)C2N1Nc1ccc([N+](=O)[O-])cc1 (stereo unspecified)
composite z-score [1]: 0.39 (inactive)
composite z-score (XIP peptide (Xip251-270)): 0.493
z-score [2]: 1.38
z-score [3]: -3.49 (inactive)
z-score [4]: -0.37 (inactive)
z-score [5]: -1.56 (inactive)

COc1cc(NN2C(C(O)c3ccccc3)C=CC3C(=O)N(C)C(=O)C32)cc(OC)c1OC (stereo unspecified)
composite z-score [1]: 0.561 (inactive)
composite z-score (XIP peptide (Xip251-270)): 0.346
z-score [2]: -0.312
z-score [3]: -3.23 (inactive)
z-score [4]: -0.36 (inactive)
z-score [5]: -0.516 (inactive)

CC(=O)N1CC(C(O)C2C=CC3C(=O)NC(=O)C3N2Nc2ccc(Cl)cc2Cl)c2ccccc21 (stereo unspecified)
composite z-score [1]: 0.111 (inactive)
composite z-score (XIP peptide (Xip251-270)): 0.0205
z-score [2]: -0.252
z-score [3]: -4.92 (inactive)
z-score [4]: 0.358 (inactive)
z-score [5]: 0.492 (inactive)

CCOC(=O)C[C@H]1[C@H](OC(=O)c2ccccc2-c2ccccc2)[C@@H](NC(=O)c2ccc3ccccc3n2)c2cc(OCCCO)ccc2N1C(=O)c1ccccc1
composite z-score [1]: 0.428 (inactive)
composite z-score (XIP peptide (Xip251-270)): 0.04
z-score [2]: -1.66
z-score [3]: -2.46 (inactive)
z-score [4]: 0.342 (inactive)
z-score [5]: 0.6 (inactive)

Cc1ccc(S[C@]2(C(=O)NC(C)C)CC(=O)N(C(C)C)[C@@H]2c2ccc(CO)cc2I)cc1
composite z-score [1]: 0.317 (inactive)
composite z-score (XIP peptide (Xip251-270)): 0.101
z-score [2]: -2.02
z-score [3]: -2.58 (inactive)
z-score [4]: 0.0841 (inactive)
z-score [5]: 0.925 (inactive)

C=CCC(OC(C)=O)[C@@H]1[C@@H](N(Cc2cccc3ccccc23)C(=O)Cc2ccc(F)cc2)c2cc(OCCCO)ccc2N1C(=O)c1ccc(-c2ccccc2)cc1 (stereo partly specified)
composite z-score [1]: -1.31 (inactive)
composite z-score (XIP peptide (Xip251-270)): -1.14
z-score [2]: -1.69
z-score [3]: -1.09 (inactive)
z-score [4]: 0.19 (inactive)
z-score [5]: -0.39 (inactive)

[N-]=[N+]=Nc1ccccc1C[C@]1(C(=O)NCc2ccccc2)COC(c2ccc(OCCCO)cc2)=N1
composite z-score [1]: 0.261 (inactive)
composite z-score (XIP peptide (Xip251-270)): 0.651
z-score [2]: -2.38
z-score [3]: -5.36 (inactive)
z-score [4]: -0.364 (inactive)
z-score [5]: -0.571 (inactive)

C=CCC(OC(C)=O)[C@@H]1[C@@H](N(Cc2cccc3ccccc23)C(=O)c2ccc(-c3ccccc3)cc2)c2cc(OCCCO)ccc2N1C(=O)c1ccc(-c2ccccc2)cc1 (stereo partly specified)
composite z-score [1]: -0.303 (inactive)
composite z-score (XIP peptide (Xip251-270)): -0.811
z-score [2]: 0.579
z-score [3]: -1.17 (inactive)
z-score [4]: 0.492 (inactive)
z-score [5]: 0.0424 (inactive)

C=C(/C(=C/C[C@H](OC(=O)c1ccncc1)c1cccc(OCCO)c1)c1cnc2ccccc2c1)C(C)C
composite z-score [1]: 0.0082 (inactive)
composite z-score (XIP peptide (Xip251-270)): 0.67
z-score [2]: -1.42
z-score [3]: -5.01 (inactive)
z-score [4]: 0.654 (inactive)
z-score [5]: 0.212 (inactive)

COC(=O)[C@@]1(Cc2ccccc2CN=[N+]=[N-])N=C(c2ccc(OCCCO)cc2)O[C@H]1c1ccccc1CN=[N+]=[N-]
composite z-score [1]: 0.192 (inactive)
composite z-score (XIP peptide (Xip251-270)): 0.723
z-score [2]: -2.2
z-score [3]: 0.87 (inactive)
z-score [4]: -0.598 (inactive)
z-score [5]: -0.223 (inactive)

C=CCNC(=O)[C@@H]1[C@H]2C(=O)O[C@H](c3ccccc3)[C@H](c3ccccc3)N2[C@H](c2ccc(O)cc2)[C@@]12C(=O)Nc1ccc(C#CCC(C(=O)OC)C(=O)OC)cc12
composite z-score [1]: 1.03 (inactive)
composite z-score (XIP peptide (Xip251-270)): 0.729
z-score [2]: -1.84
z-score [3]: -2.97 (inactive)
z-score [4]: -0.267 (inactive)
z-score [5]: -0.625 (inactive)

C=CCNC(=O)[C@H]1[C@@H]2C(=O)O[C@@H](c3ccccc3)[C@@H](c3ccccc3)N2[C@@H](c2ccc(OCCO)cc2)[C@]12C(=O)Nc1ccc(C#CCNC(N)=O)cc12
composite z-score [1]: 0.952 (inactive)
composite z-score (XIP peptide (Xip251-270)): 0.512
z-score [2]: -1.13
z-score [3]: -3.66 (inactive)
z-score [4]: 0.0622 (inactive)
z-score [5]: 0.183 (inactive)

NCCCCCNC(=O)[C@H]1C[C@H]2C(=O)N[C@@H](Cc3ccccc3)C(=O)N2[C@H]1c1ccc(O)cc1
composite z-score [1]: 1.46 (inactive)
composite z-score (XIP peptide (Xip251-270)): 0.75
z-score [2]: -0.236
z-score [3]: -3.78 (inactive)
z-score [4]: 1.01 (inactive)
z-score [5]: 0.921 (inactive)

CN(C)C(=O)[C@]1(CCS(=O)(=O)c2ccccc2)N=C(c2ccc(OCCCO)cc2)O[C@@H]1c1ccccc1
composite z-score [1]: 0.428 (inactive)
composite z-score (XIP peptide (Xip251-270)): 0.701
z-score [2]: -1.96
z-score [3]: -5.77 (inactive)
z-score [4]: -0.161 (inactive)
z-score [5]: 0.0689 (inactive)

C=C[C@@H](C)[C@@H](OC(=O)Nc1ccc(SC)cc1)c1ccc(OCCO)cc1
composite z-score [1]: -0.0412 (inactive)
composite z-score (XIP peptide (Xip251-270)): 0.663
z-score [2]: -0.553
z-score [3]: -5.52 (inactive)
z-score [4]: 0.129 (inactive)
z-score [5]: 0.387 (inactive)

CC1CC/C=C\[C@H]2OC34C=CCN(CCN5CCOCC5)C(=O)[C@H]3N(C(C)CO)C(=O)[C@@H]4C2C(=O)O1 (stereo partly specified)
composite z-score [1]: -0.153 (inactive)
composite z-score (XIP peptide (Xip251-270)): 0.371
z-score [2]: -0.359
z-score [3]: -5.12 (inactive)
z-score [4]: 0.16 (inactive)
z-score [5]: 0.219 (inactive)

C=C[C@H](C)[C@H](OC(=O)Nc1ccc(OC)cc1)c1ccc(OCCO)cc1
composite z-score [1]: 0.526 (inactive)
composite z-score (XIP peptide (Xip251-270)): -0.0503
z-score [2]: -1.15
z-score [3]: -4.59 (inactive)
z-score [4]: -0.806 (inactive)
z-score [5]: -0.261 (inactive)

From PubChem BioAssay
